A short description of test [1]: blockers of polyQ-driven CASP3 activation – cell-based (AID 1583). The settings on record: polyglutamine-induced caspase-3 activation, cell assay; stronger effect = higher value;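 tested at 10 µM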.
Test [2] in a line: yeast 75Q aggregation reduction – 75Q-TubU reporter (AID 1593). The settings on record: Yeast 75Q polyglutamine aggregation reporter.
Test [3] is described as follows: restoration of touch response, mutant HTT neurons – whole organism, C. elegans mechanosensory neurons, N-terminal huntingtin (AID 1599). The following applies: C. elegans polyQ-huntingtin mechanosensory neurons, stronger effect = higher value.
A short description of test [4]: blockers of cytochrome c efflux from mitochondria – biochemical, purified mitochondria (AID 1603).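 Also: mouse liver mitochondria challenged with calcium chloride; signal normalized to the plate average as 100%.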 The following applies: stronger effect = lower value.
Test [5] in a line: polyglutamine aggregate formation blockers (AID 1604). The following applies: polyglutamine-induced protein aggregation inhibition assay; stronger effect = higher value; tested at 2.5 µM.
Test [6] in a line: glutamate transport activators, MN-1 cells, MN-1 cell line (AID 1612).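 Also: tested at 1 µM final; 0% = mean of DMSO vehicle wells on each plate; positive means more glutamate uptake than control and negative means less.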 The following applies: MN-1 motor neuron cells, stronger effect = higher value.
Test [7] in a line: 75Q-TubH aggregate inhibition, S. cerevisiae, yeast (AID 1616). The settings on record: S. cerevisiae 75Q-TubH polyglutamine aggregation suppression; stronger effect = higher value.
A short description of test [8]: GFP-Q80 aggregate reduction, neuronal-like cells, cell-based, NGF-treated PC12, GFPQ80 (AID 1614).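 Also: lower means fewer inclusions and 0 means no inclusions at all.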 The settings on record: PC12 NGF-treated GFP-polyQ80 inclusion reduction.
A short description of test [9]: galactose survival enhancers in mitochondrial complex I cybrids – cell-based, galactose medium, ATP luminescence, primary screen (AID 1645843).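 Also: positive z means more ATP and so rescue of galactose-driven cybrid death.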 The settings on record: complex I mutant cybrid cells, 72 h, stronger effect = higher value.

For some assays here: Measured potencies and affinities stand elsewhere. The source made the active and inactive calls.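 The calls were made as follows: active = z-score of at least 1.8 in each of two replicates, scored against plate mean and spread of sample wells; inactive = the rest.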

The inhibition is the relative decrease from the control value, in per cent.

As to `ClC1=C(Cl)C2(Cl)C3C4CC(C5OC45)C3C1(Cl)C2(Cl)Cl` (stereo unspecified), the inhibition in [1] was determined as 8.56%. In test [2], the score is 0. The rescue above control in [3] is 3.84. For the same compound, the cytochrome c release ratio in [4] came out at 1.81. In addition, the inhibition of aggregation in test [5] stood at 72.4%. In addition, the glutamate uptake change in test [6] was -23.9%. This compound had an aggregation suppression score in [7] of 0.719.
For `CN1CC[C@]23c4c5ccc(O)c4O[C@H]2C(=O)CCC3[C@H]1C5` (stereo partly specified), the inhibition in test [1] is 7.55%. Also, the score in test [2] is 1.13. Besides, the rescue above control in [3] is -11.3. In test [4], the cytochrome c release ratio was found to be 1.11. The inhibition of aggregation in test [5] is -0.68%. The glutamate uptake change in [6] amounted to 20.7%. The same compound showed an inclusion score in [8] of 2. For the same compound, the aggregation suppression score in [7] was 1.27.
For `O=C1Nc2ccc(Cl)cc2C(c2ccccc2)=NC1O` (stereo unspecified), the inhibition in test [1] was -2.46%. The same compound returned a score in test [2] of 1.01. This compound displayed a rescue above control in test [3] of -7.17. The cytochrome c release ratio in test [4] is 1.14. Also, the inhibition of aggregation in test [5] amounted to 32%. Further, the glutamate uptake change in [6] was 0.27%. This compound had an aggregation suppression score in test [7] of 0.898.
As to `C[C@]12CCC3C(CC[C@@H]4C[C@H](O)CC[C@]34C)C1CCC2=O` (stereo partly specified), the inhibition in test [1] stood at 61%. This compound registered a score in test [2] of 0.81. The compound also came in with a rescue above control in test [3] of -3.82. Further, the cytochrome c release ratio in [4] came out at 0.77. In test [5], the inhibition of aggregation was 91.7%. Besides, the glutamate uptake change in test [6] is -9.61%. In test [7], the aggregation suppression score was found to be 0.472.
Regarding `CNC(C)C(=O)c1ccccc1` (stereo unspecified), in [1], the inhibition is -15.1%. Further, the score in [2] is 1.02. In addition, the rescue above control in test [3] was -6.75. For the same compound, the cytochrome c release ratio in test [4] is 1.05. Also, in [5], the inhibition of aggregation turned out to be 49.7%. Further, in [6], the glutamate uptake change was -3.86%. This compound registered an inclusion score in [8] of 2. The compound also gave an aggregation suppression score in test [7] of 1.11.
As to `COc1ccc(CN2CCN(C)C(CCO)C2)c(OC)c1OC` (stereo unspecified), in test [9], the z-score was -0.21 (inactive).
Regarding `CCC1(CCC(C)C)C(=O)NC(=O)NC1=O`, the inhibition in test [1] was determined as 6.77%. The compound also returned a score in [2] of 1.7. Further, the rescue above control in test [3] came out at 0.92. Further, the cytochrome c release ratio in test [4] is 0.96. Further, the inhibition of aggregation in test [5] is 40.1%. The glutamate uptake change in test [6] is -7.2%. Moreover, the inclusion score in test [8] was 2. Besides, in [7], the aggregation suppression score was 1.35.
Take `CCCOC1CCCN(C2CCN(C)CC2)C1` (stereo unspecified): the z-score in [9] was -0.46 (inactive).
In the case of `COc1ccc2c3c1O[C@H]1[C@@H](O)C=CC4[C@@H](C2)N(C)CC[C@@]341` (stereo partly specified), the inhibition in test [1] is -19%. The compound further returned a score in [2] of 1.17. Besides, the rescue above control in [3] is 2.82. The cytochrome c release ratio in test [4] worked out at 0.92. For the same compound, the inhibition of aggregation in test [5] turned out to be 61.9%. The glutamate uptake change in test [6] was -22%. Also, the inclusion score in test [8] was 2. The compound further showed an aggregation suppression score in [7] of 1.22.
In the case of `CC[C@@H]1[C@@H](O)N2C3C[C@H]1C1C(O)[C@]4(C[C@@H]12)c1ccccc1N(C)[C@@H]34` (stereo partly specified), in [1], the inhibition stood at 7.74%. Besides, the score in [2] is 0.91. The same compound yielded a rescue above control in [3] of -2.66. The cytochrome c release ratio in test [4] stood at 0.89. In [5], the inhibition of aggregation is -46.3%. Further, the glutamate uptake change in test [6] is -1.35%. The inclusion score in [8] was found to be 2. This compound also came in with an aggregation suppression score in test [7] of 1.31.
With `CN1C(=O)CN=C(c2ccccc2F)c2cc([N+](=O)[O-])ccc21`, in test [1], the inhibition was 9.27%. In [2], the score turned out to be 0.97. Moreover, the rescue above control in [3] is -7.57. Moreover, the cytochrome c release ratio in test [4] was found to be 0.83. For the same compound, in test [5], the inhibition of aggregation stood at 22.4%. For the same compound, in [6], the glutamate uptake change was -1.18%. The same compound showed an inclusion score in test [8] of 2. This compound came in with an aggregation suppression score in test [7] of 0.965.
